Results on 40 sequences are retold here after the supplement of paper PMC10338343.

± gives the standard deviation. Bounds are passed on as bounds.

The first test relates to MILI (PIWIL2) piRISC loaded with L1MC piRNA (26 nt). In words: pre-steady-state target cleavage rate (min^-1); guide: L1MC piRNA 5'p-UAACUAAAUACUAUGCAAGCUGUAGG; MIWI and MILI are mouse PIWI proteins and EfPiwi is from a freshwater sponge; tags in brackets are library labels; higher = faster piRNA-guided slicing of the target. The settings on record: auxiliary factor: 500 nM mouse GTSF1. The essentials: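 Active affinity-purified piRISC (1 nM) loaded with one synthetic guide was mixed with a transcribed, DNA-blocked target RNA library (0.1 nM), with or without 500 nM GTSF1 partner protein, in HEPES–potassium acetate buffer at 33 °C for 0–8 or 0–960 min. Uncleaved targets were sequenced, normalised to depth and to weakly complementary targets, and pooled across three trials, with k3 capped at 0.0001 min^-1. The pre-steady-state cleavage rate was determined with a burst-and-steady-state fit.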
As to UCCUGGAACAGGAAGCAUAGUAUUUUCAAA, the “pre-steady-state target cleavage rate” value turned out to be 0.00836 ± 0.0043.

Consider UCCUGGAUGAGCUUGCAUAGAAUUAAGUUA, for which the “pre-steady-state target cleavage rate” value was determined as 0.00512 ± 0.0037.

On to UCCUGGAUGUGCAUGCAUAGAAUUUAGUUA, for which the “pre-steady-state target cleavage rate” value was found to be 0.00714 ± 0.0044.

Consider UCCUGGAACAGCUUGCUAAGUAUUUAGUAA, for which the “pre-steady-state target cleavage rate” value is 0.0296 ± 0.01.

For the sequence UCCUGCUACAGCUUGCUAAGUAUUUAGAAA, the “pre-steady-state target cleavage rate” value worked out at 0.0738 ± 0.017.

As for UCCUGGAUGUCGUUGCAUAGUAUUUUGUUA, the “pre-steady-state target cleavage rate” value worked out at 0.194 ± 0.044.

As for UCCUGCUACAGCUUGCAAUGUAUUUUCAAA, the “pre-steady-state target cleavage rate” value was 0.00975 ± 0.0041.

With UCCUGGUACUGCUUGCAUAGUAUUUACUUA, the “pre-steady-state target cleavage rate” value came to 0.0201 ± 0.0085.

For the sequence UCCUCCUACAGCUUGCAUAGAUAUUAGAAA, the “pre-steady-state target cleavage rate” value stood at 0.00453 ± 0.0044.

Consider UCCUGGAACAGCUUGCAUCAGUAUUUAGUUA, for which the “pre-steady-state target cleavage rate” value amounted to 0.0151 ± 0.0061.

As for UCCUGGAUGUCCUUGCAUAGUUUUUACUUA, the “pre-steady-state target cleavage rate” value was found to be 0.00658 ± 0.0044.

Take UCCUGGUACAGCUUGCUUAGUAUUUAGAUA: the “pre-steady-state target cleavage rate” value worked out at 0.122 ± 0.024.

With UCCUGGUACAGCUUGCAUAAGUAUUUAGUUA, the “pre-steady-state target cleavage rate” value was 0.00838 ± 0.0052.

Turning to UCCUGGAACAGCUUGCAUAGUAUUUUGAAA, the “pre-steady-state target cleavage rate” value was 0.0888 ± 0.027.

With UCCUGGAUGUCGAACGUAAGUAAUUAGAUA, the “pre-steady-state target cleavage rate” value is below 0.0001.

Take UCCUGGAUGUCCUUGCAUAGUAUUUCGUUA: the “pre-steady-state target cleavage rate” value amounted to 0.0489 ± 0.017.

Take UCCUGGUACAGCUUGGAUAGUAUUUAGUAA: the “pre-steady-state target cleavage rate” value came out at 0.202 ± 0.041.

UCCUGCUACAGCUUGCUAUGUAUUUAGUAA: the “pre-steady-state target cleavage rate” value is 0.0455 ± 0.019.

In the case of UCCUGGAACAGCAUGCAUAGAAUUUAGUUA, the “pre-steady-state target cleavage rate” value worked out at 0.0767 ± 0.018.

For UCCUGCUACAGCUUGCAUAGAAAUUAGUUA, the “pre-steady-state target cleavage rate” value worked out at 0.059 ± 0.015.

In the case of UCCUGCUACAGGAUGCAUAGUAUUUAGAAA, the “pre-steady-state target cleavage rate” value worked out at 0.0163 ± 0.0074.

Take UCCUGCUACACGUUGCAUAGUAUUUACAAA: the “pre-steady-state target cleavage rate” value stood at 0.0287 ± 0.01.

For UCCUGGAUGAGCUUGCAUAGUAUUUGUUA, the “pre-steady-state target cleavage rate” value worked out at 0.118 ± 0.028.

Regarding UCCUCCUACACCUUGCAUAGUAUUUUCAAA, the “pre-steady-state target cleavage rate” value is 0.0721 ± 0.021.

UCCUGGAUCAGGUUGCAUAGUAUUUACUUA: the “pre-steady-state target cleavage rate” value was 0.117 ± 0.029.

With UCCUGGAUGUCCUAGCAUAGUAUUUAGUAA, the “pre-steady-state target cleavage rate” value came to 0.143 ± 0.031.

Consider UCCUCGUACAGCUUGCAUAGUAUUUACUUA, for which the “pre-steady-state target cleavage rate” value was determined as 0.0971 ± 0.015.

As to UCCUGGAACAGCUUGCAUAGAAUAUAGUUA, the “pre-steady-state target cleavage rate” value came out at 0.0426 ± 0.011.

UCCUGCUACAGCUUGCAUAGUAUUUACUAA: the “pre-steady-state target cleavage rate” value came to 0.112 ± 0.024.

For UCCUCCUACAGGUUGCAUAGUAUUUUCAAA, the “pre-steady-state target cleavage rate” value came out at 0.0497 ± 0.013.

Consider UCCUGGAUGACCUUGCAUAGUAUUUAGAAA, for which the “pre-steady-state target cleavage rate” value worked out at 0.133 ± 0.038.

With UCCUGGAUGUCGAACGUAUCUAUUUAGGUA, the “pre-steady-state target cleavage rate” value was below 0.0001.

In the case of UCCUGGAUGUCGAAGCAUAGUAUUUAGAUUA, the “pre-steady-state target cleavage rate” value amounted to 0.00757 ± 0.0041.

Staying with this test, now noted: auxiliary factor: none (no GTSF1).
For the sequence UCCUGGAUGUCGAACGUAAGUAUUUAGUUUA, the “pre-steady-state target cleavage rate” value was below 0.0001.

For the sequence UCCUGGAUGUCGAACGUAUGUAUUUCGUUA, the “pre-steady-state target cleavage rate” value was below 0.0001.

On to UCCUGGAUGUCGAUCCAUAGUAUUUUGUUA, for which the “pre-steady-state target cleavage rate” value is below 0.0001.

In the case of UCCUGGAUGUCGAACGUAAGUAAUUUGUUA, the “pre-steady-state target cleavage rate” value is below 0.0001.

Consider UCCUGGAUGUCGUUGCAUAGUUUAUAGUUA, for which the “pre-steady-state target cleavage rate” value was determined as 0.0036 ± 0.0028.

UCCUGGAUGUCGAACGUUAGUUAUUUAGUUA: the “pre-steady-state target cleavage rate” value is below 0.0001.

As for UCCUGGAUGUCGAACCAUAGUAUUUAGUGUA, the “pre-steady-state target cleavage rate” value is below 0.0001.
